# The entries come from a sample that favours the strongest signals as a whole.
# B1: CVN-E41G (protein)
# chain: MHHHHHHENLYFQSGNFSQACYNSAIQGSVLTSTCIRTNGGYNTSSIDLNSVIANVDGSLKWQGSNFIETCRNTQLAGSSELAAECKTRAQQFVSTKINLDDHIAAIDGTLKYE
# What was measured:
# Assay in all cases: glycan array binding signal (z-score within array); higher = stronger binding
# Conditions in all cases: glycan notation: IUPAC condensed, linker removed; mutation: E41A
# [1] = target: GlcNAc(b1-2)[GlcNAc(b1-4)]Man(a1-3)[GlcNAc(b1-4)][GlcNAc(b1-2)Man(a1-6)]Man(b1-4)GlcNAc(b1-4)GlcNAc
# Summary of the method: (§1)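 Arrays were curated from the Consortium for Functional Glycomics database, 3228 in total, and kept only where the protein sequence was available. Binding is expressed as a within-array Z-score. This score was averaged across arrays of the same protein sequence at different concentrations or buffers and across linkers, and negative values can be read as non-binding.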
# [2] = target: GlcNAc(b1-3)Gal(b1-4)GlcNAc(b1-2)[GlcNAc(b1-3)Gal(b1-4)GlcNAc(b1-6)]Man(a1-6)[GlcNAc(b1-3)Gal(b1-4)GlcNAc(b1-2)Man(a1-3)]Man(b1-4)GlcNAc(b1-4)GlcNAc
# Summary of the method: as §1
# [3] = target: GlcNAc(b1-3)Gal(b1-4)GlcNAc(b1-3)Gal(b1-4)GlcNAc(b1-3)Gal(b1-4)GlcNAc(b1-3)Gal(b1-4)GlcNAc(b1-2)Man(a1-3)[GlcNAc(b1-3)Gal(b1-4)GlcNAc(b1-3)Gal(b1-4)GlcNAc(b1-3)Gal(b1-4)GlcNAc(b1-3)Gal(b1-4)GlcNAc(b1-2)Man(a1-6)]Man(b1-4)GlcNAc(b1-4)GlcNAc
# Summary of the method: as §1
# [4] = target: GlcNAc(b1-3)Gal(b1-4)GlcNAc(b1-3)Gal(b1-4)GlcNAc(b1-3)GalNAc
# Summary of the method: as §1
# [5] = target: Kdn(a2-3)Gal(b1-4)Glc
# Summary of the method: as §1
# [6] = target: Man(a1-2)Man(a1-2)Man(a1-3)Man
# Summary of the method: as §1
# [7] = target: Man(a1-2)Man(a1-2)Man(a1-6)[Man(a1-3)]Man
# Summary of the method: as §1
# [8] = target: Man(a1-2)Man(a1-3)Man
# Summary of the method: as §1
# [9] = target: Man(a1-2)Man(a1-3)[Man(a1-2)Man(a1-6)]Man
# Summary of the method: as §1
# [10] = target: Man(a1-2)Man(a1-3)[Man(a1-2)Man(a1-6)]Man(a1-6)[Man(a1-2)Man(a1-2)Man(a1-3)]Man
# Summary of the method: as §1
# [11] = target: Man(a1-2)Man(a1-3)[Man(a1-6)]Man(a1-6)[Man(a1-2)Man(a1-3)]Man(b1-4)GlcNAc(b1-4)GlcNAc
# Summary of the method: as §1
# [12] = target: Man(a1-2)Man(a1-6)[Man(a1-3)]Man(a1-6)[Man(a1-2)Man(a1-2)Man(a1-3)]Man
# Summary of the method: as §1
# [13] = target: Man(a1-2)Man(a1-6)[Man(a1-3)]Man(a1-6)[Man(a1-2)Man(a1-2)Man(a1-3)]Man(b1-4)GlcNAc(b1-4)GlcNAc
# Summary of the method: as §1
# [14] = target: Man(a1-3)[Man(a1-6)]Man(a1-6)[Man(a1-2)Man(a1-3)]Man(b1-4)GlcNAc(b1-4)GlcNAc
# Summary of the method: as §1
# [15] = target: Neu5Ac(a2-3)Gal(b1-3)GlcNAc(b1-2)Man(a1-3)[GlcNAc(b1-4)][Neu5Ac(a2-3)Gal(b1-3)GlcNAc(b1-2)Man(a1-6)]Man(b1-4)GlcNAc(b1-4)GlcNAc
# Summary of the method: as §1
# [16] = target: Neu5Ac(a2-3)Gal(b1-4)GlcNAc(b1-2)Man
# Summary of the method: as §1
# [17] = target: Neu5Ac(a2-3)Gal(b1-4)GlcNAc(b1-2)Man(a1-3)[GlcNAc(b1-4)][Neu5Ac(a2-3)Gal(b1-4)GlcNAc(b1-2)Man(a1-6)]Man(b1-4)GlcNAc(b1-4)GlcNAc
# Summary of the method: as §1
# [18] = target: Neu5Ac(a2-3)Gal(b1-4)GlcNAc(b1-2)[Neu5Ac(a2-3)Gal(b1-4)GlcNAc(b1-4)]Man(a1-3)[GlcNAc(b1-4)][Neu5Ac(a2-3)Gal(b1-4)GlcNAc(b1-2)[Neu5Ac(a2-3)Gal(b1-4)GlcNAc(b1-6)]Man(a1-6)]Man(b1-4)GlcNAc(b1-4)GlcNAc
# Summary of the method: as §1
# [19] = target: Neu5Ac(a2-3)Gal(b1-4)GlcNAc(b1-3)Gal(b1-4)GlcNAc(b1-3)[Neu5Ac(a2-3)Gal(b1-4)GlcNAc(b1-3)Gal(b1-4)GlcNAc(b1-6)]GalNAc
# Summary of the method: as §1
# [20] = target: Neu5Ac(a2-3)Gal6S(b1-4)[Fuc(a1-3)]GlcNAc
# Summary of the method: as §1
# [21] = target: Neu5Ac(a2-6)Gal(b1-4)GlcNAc(b1-2)Man(a1-3)[GlcNAc(b1-4)][Neu5Ac(a2-6)Gal(b1-4)GlcNAc(b1-2)Man(a1-6)]Man(b1-4)GlcNAc(b1-4)GlcNAc
# Summary of the method: as §1
# [22] = target: Neu5Ac(a2-6)Gal(b1-4)GlcNAc(b1-2)Man(a1-3)[Neu5Ac(a2-3)Gal(b1-4)GlcNAc(b1-2)Man(a1-6)]Man(b1-4)GlcNAc(b1-4)GlcNAc
# Summary of the method: as §1
# [23] = target: Neu5Ac(a2-6)Gal(b1-4)GlcNAc(b1-3)Gal(b1-4)GlcNAc(b1-3)Gal(b1-4)GlcNAc(b1-2)Man(a1-3)[Neu5Ac(a2-6)Gal(b1-4)GlcNAc(b1-3)Gal(b1-4)GlcNAc(b1-3)Gal(b1-4)GlcNAc(b1-2)Man(a1-6)]GalNAc
# Summary of the method: as §1
# [24] = target: Neu5Ac(a2-6)Gal(b1-4)GlcNAc(b1-3)Gal(b1-4)GlcNAc(b1-6)[Gal(b1-3)]GalNAc
# Summary of the method: as §1
# [25] = target: Neu5Ac(a2-8)Neu5Ac(a2-8)Neu5Ac(a2-3)Gal(b1-4)Glc
# Summary of the method: as §1
# [26] = target: Neu5Gc(a2-6)GalNAc
# Summary of the method: as §1
binder,measurement,setting,value
B1,glycan array binding signal (z-score),[1],-0.211
same,glycan array binding signal (z-score),[2],-0.064
same,glycan array binding signal (z-score),[3],-0.204
same,glycan array binding signal (z-score),[4],-0.168
same,glycan array binding signal (z-score),[5],-0.177
same,glycan array binding signal (z-score),[6],8.7
same,glycan array binding signal (z-score),[7],8.39
same,glycan array binding signal (z-score),[8],7.22
same,glycan array binding signal (z-score),[9],8.35
same,glycan array binding signal (z-score),[10],10.5
same,glycan array binding signal (z-score),[11],5.81
same,glycan array binding signal (z-score),[12],9.42
same,glycan array binding signal (z-score),[13],6.36
same,glycan array binding signal (z-score),[14],3.98
same,glycan array binding signal (z-score),[15],0.053
same,glycan array binding signal (z-score),[16],0.044
same,glycan array binding signal (z-score),[17],-0.212
same,glycan array binding signal (z-score),[18],-0.177
same,glycan array binding signal (z-score),[19],-0.218
same,glycan array binding signal (z-score),[20],-0.235
same,glycan array binding signal (z-score),[21],-0.208
same,glycan array binding signal (z-score),[22],-0.216
same,glycan array binding signal (z-score),[23],-0.108
same,glycan array binding signal (z-score),[24],-0.172
same,glycan array binding signal (z-score),[25],-0.226
same,glycan array binding signal (z-score),[26],-0.18

# From the supplement of paper PMC8728848
